About 79,000 compounds went through this panel and 15% of them were active in at least one assay; those are over-represented in the sample as a whole. Activity calls are given as the source filed them. Rule as the data show it: active = growth inhibition above about 70%; inactive = the rest. Where a SMILES comes first, the peptide text is derived from it. [ ]: non-standard residue; d: D form. The star is where a group is joined. mTyr = N[CH](Cc1cccc(O)c1)C(=O)O; Cbz = O=C(OCc1ccccc1)*; OBn = c1ccc(CO*)cc1
Assays:
[1] = NCI Yeast Anticancer Drug Screen. Data for the rad50 strain (AID 155);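 also: 0% = growth of vehicle-only cultures of the same strain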; conditions: S. cerevisiae rad50 strain growth inhibition, stronger effect = higher value
How it was run: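 DNA repair mutant yeast, compound exposure, growth read-out; inhibition is taken relative to vehicle.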

[2] = NCI Yeast Anticancer Drug Screen. Data for the mec2-1 strain (AID 157); conditions: S. cerevisiae mec2-1 strain, stronger effect = higher value
How it was run: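 Vehicle-treated cultures served as reference for growth inhibition of compound-exposed mec2-1 yeast.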

[3] = NCI Yeast Anticancer Drug Screen. Data for the sgs1 mgt1 strain (AID 161);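 also: 0% = growth of cultures given vehicle only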; conditions: S. cerevisiae sgs1 mgt1 strain, stronger effect = higher value
How it was run: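 Inhibition of yeast growth, normalised to vehicle-treated controls, is reported for a strain bearing genetic alterations in DNA damage repair.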

[4] = NCI Yeast Anticancer Drug Screen. Data for the cln2 rad14 strain (AID 165);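 also: 0% = growth equal to vehicle treated cultures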; conditions: S. cerevisiae cln2 rad14 strain, stronger effect = higher value
How it was run: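 Each compound was tested on cln2 rad14 yeast. Inhibition of growth was calculated against vehicle-exposed controls.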

[5] = NCI Yeast Anticancer Drug Screen. Data for the bub3 strain (AID 167); conditions: S. cerevisiae bub3 mutant strain, stronger effect = higher value
How it was run: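 In this screen, a yeast mutant lacking normal mitotic checkpoint function is challenged with compound. Relative growth versus vehicle gives the inhibition value.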

[6] = NCI Yeast Anticancer Drug Screen. Data for the mlh1 rad18 strain (AID 175); conditions: S. cerevisiae mlh1 rad18 strain growth inhibition, stronger effect = higher value
How it was run: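 Vehicle-treated cultures served as the reference for growth inhibition in a yeast strain carrying DNA damage repair alterations exposed to each compound.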

[7] = at 5.0 µM (retest, dose inferred, filed as 0.5)
[8] = at 50.0 µM (retest, dose inferred, filed as 5.0)

Measured: growth inhibition

Clc1cc[c]([Sn]([O][Sn]([c]2ccc(Cl)cc2)([c]2ccc(Cl)cc2)[c]2ccc(Cl)cc2)([c]2ccc(Cl)cc2)[c]2ccc(Cl)cc2)cc1
active: [1]; [7] 98% | [1]; [8] 95% | [1]; at 50.0 µM 97.5% | [2]; [7] 99% | [2]; [8] 98% | [2]; at 50.0 µM 99.3% | [3]; [7] 99% | [3]; [8] 98% | [3]; at 50.0 µM 96.6% | [4]; [7] 99% | [4]; [8] 96% | [4]; at 50.0 µM 79.5% | [5]; [7] 98% | [5]; [8] 97% | [5]; at 50.0 µM 88.8% | [6]; [7] 99% | [6]; [8] 97% | [6]; at 50.0 µM 98.3%

C/C(=N/NC(=O)C[n+]1ccccc1)C(CN(CC(C)C)CC(C)C)C(=O)Nc1ccc(C)cc1C (configuration not stated)
active: [6]; at 50.0 µM 70.2%
inactive: [1]; [7] 5% | [1]; [8] 5% | [1]; at 50.0 µM 30.1% | [2]; [7] -10% | [2]; [8] -10% | [2]; at 50.0 µM 40.2% | [3]; [7] 5% | [3]; [8] 5% | [3]; at 50.0 µM 8.65% | [4]; [7] 5% | [4]; [8] 5% | [4]; at 50.0 µM 41% | [5]; [7] 12% | [5]; [8] 12% | [5]; at 50.0 µM 58% | [6]; [7] 6% | [6]; [8] 6%

COC(=O)C(Cc1cccc(O)c1)NC(=O)C(CC(=O)OCc1ccccc1)NC(=O)OCc1ccccc1 (configuration not stated) (Cbz-Asp(OBn)-[mTyr]-OMe; configuration not given here)
inactive: [1]; [7] -12% | [2]; [7] -6% | [2]; [8] 21% | [3]; [7] 2% | [4]; [7] 9% | [4]; [8] 64% | [5]; [7] -10% | [5]; [8] 55% | [6]; [7] -4%
active: [1]; [8] 70% | [1]; at 50.0 µM 77.2% | [2]; at 50.0 µM 74.8% | [3]; [8] 87% | [3]; at 50.0 µM 85.7% | [4]; at 50.0 µM 89.8% | [5]; at 50.0 µM 91% | [6]; [8] 75% | [6]; at 50.0 µM 80.9%

COC12C=CC(CC1)c1c2c(O)c2ccncc2c1O (configuration not stated)
active: [1]; [8] 89% | [2]; [8] 81% | [3]; [8] 87% | [5]; [8] 95% | [6]; [8] 86%
inactive: [1]; [7] 9% | [1]; at 50.0 µM 58.1% | [2]; [7] -3% | [2]; at 50.0 µM 56.7% | [3]; [7] 4% | [3]; at 50.0 µM 70% | [4]; [7] -3% | [4]; [8] 68% | [4]; at 50.0 µM 55.9% | [5]; [7] 18% | [5]; at 50.0 µM 59.8% | [6]; [7] -3% | [6]; at 50.0 µM 64.8%

— PubChem BioAssay (NCI)
